This is an account of results in publication PMC11447256.

One test concerns the target Coatomer subunit gamma-1 (UniProt Q9Y678). Briefly: cross-linking mass spectrometry.
The target of test [1] is T-complex protein 1 subunit delta (UniProt P50991). Put plainly: co-fractionation; cross-linking mass spectrometry.
In a further test the target is Protein S100-A10 (UniProt P60903). Briefly: cross-link between two proteins; cross-linking mass spectrometry.
Test [2] concerns the target Phosphoglycerate kinase 2 (UniProt P07205). Briefly: co-fractionation; co-fractionation; cross-linking mass spectrometry.
In test [3] the target is 26S proteasome non-ATPase regulatory subunit 5 (UniProt Q16401). Briefly: cross-link between two proteins; cross-linking mass spectrometry; two-hybrid or complementation screen.
Sequence of 26S proteasome non-ATPase regulatory subunit 5 (Q16401 whole entry): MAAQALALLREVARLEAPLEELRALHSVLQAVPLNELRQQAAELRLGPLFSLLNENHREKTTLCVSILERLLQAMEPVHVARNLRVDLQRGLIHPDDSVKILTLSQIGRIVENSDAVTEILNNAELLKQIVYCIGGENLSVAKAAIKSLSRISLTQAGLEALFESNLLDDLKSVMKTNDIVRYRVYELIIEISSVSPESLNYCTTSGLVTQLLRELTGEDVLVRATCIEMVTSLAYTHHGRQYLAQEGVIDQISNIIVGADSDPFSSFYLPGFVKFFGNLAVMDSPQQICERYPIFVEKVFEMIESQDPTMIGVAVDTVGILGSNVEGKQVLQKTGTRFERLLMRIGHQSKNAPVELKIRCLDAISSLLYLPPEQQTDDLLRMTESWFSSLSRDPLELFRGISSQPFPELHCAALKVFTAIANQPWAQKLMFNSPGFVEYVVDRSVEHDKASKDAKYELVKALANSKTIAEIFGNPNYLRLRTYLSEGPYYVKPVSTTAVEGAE

Sequence of Phosphoglycerate kinase 2 (P07205 whole entry): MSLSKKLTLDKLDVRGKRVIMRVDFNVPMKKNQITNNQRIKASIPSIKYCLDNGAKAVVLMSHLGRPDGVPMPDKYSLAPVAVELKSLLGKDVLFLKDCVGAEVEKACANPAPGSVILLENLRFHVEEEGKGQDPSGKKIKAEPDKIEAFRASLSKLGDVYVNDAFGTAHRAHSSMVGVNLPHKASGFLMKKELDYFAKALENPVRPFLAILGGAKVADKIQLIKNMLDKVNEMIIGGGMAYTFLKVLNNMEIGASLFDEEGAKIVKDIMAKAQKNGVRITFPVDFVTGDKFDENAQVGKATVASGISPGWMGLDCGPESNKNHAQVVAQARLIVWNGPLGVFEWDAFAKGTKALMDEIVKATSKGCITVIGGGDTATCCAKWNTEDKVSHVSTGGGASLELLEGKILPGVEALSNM
Sequence of T-complex protein 1 subunit delta (P50991 whole entry, stated change not applied, one chain of several): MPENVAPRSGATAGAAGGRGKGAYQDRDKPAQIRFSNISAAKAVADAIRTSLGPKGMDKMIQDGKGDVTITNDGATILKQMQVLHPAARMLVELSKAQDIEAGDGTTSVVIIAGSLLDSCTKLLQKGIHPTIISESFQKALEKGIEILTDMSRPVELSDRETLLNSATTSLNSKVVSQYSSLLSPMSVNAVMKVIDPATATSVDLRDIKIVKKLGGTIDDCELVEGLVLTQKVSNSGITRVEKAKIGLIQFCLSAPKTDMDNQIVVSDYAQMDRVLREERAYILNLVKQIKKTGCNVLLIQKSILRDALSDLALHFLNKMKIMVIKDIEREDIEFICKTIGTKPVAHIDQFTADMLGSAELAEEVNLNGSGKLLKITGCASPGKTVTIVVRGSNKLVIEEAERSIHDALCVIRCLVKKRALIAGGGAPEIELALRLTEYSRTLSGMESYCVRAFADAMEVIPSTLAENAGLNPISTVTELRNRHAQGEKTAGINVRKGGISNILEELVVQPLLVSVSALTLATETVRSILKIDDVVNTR
Sequence of Protein S100-A10 (P60903 whole entry): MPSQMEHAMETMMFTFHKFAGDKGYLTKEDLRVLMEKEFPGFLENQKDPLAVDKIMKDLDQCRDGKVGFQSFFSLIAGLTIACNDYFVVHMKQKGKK
Sequence of Coatomer subunit gamma-1 (Q9Y678 whole entry): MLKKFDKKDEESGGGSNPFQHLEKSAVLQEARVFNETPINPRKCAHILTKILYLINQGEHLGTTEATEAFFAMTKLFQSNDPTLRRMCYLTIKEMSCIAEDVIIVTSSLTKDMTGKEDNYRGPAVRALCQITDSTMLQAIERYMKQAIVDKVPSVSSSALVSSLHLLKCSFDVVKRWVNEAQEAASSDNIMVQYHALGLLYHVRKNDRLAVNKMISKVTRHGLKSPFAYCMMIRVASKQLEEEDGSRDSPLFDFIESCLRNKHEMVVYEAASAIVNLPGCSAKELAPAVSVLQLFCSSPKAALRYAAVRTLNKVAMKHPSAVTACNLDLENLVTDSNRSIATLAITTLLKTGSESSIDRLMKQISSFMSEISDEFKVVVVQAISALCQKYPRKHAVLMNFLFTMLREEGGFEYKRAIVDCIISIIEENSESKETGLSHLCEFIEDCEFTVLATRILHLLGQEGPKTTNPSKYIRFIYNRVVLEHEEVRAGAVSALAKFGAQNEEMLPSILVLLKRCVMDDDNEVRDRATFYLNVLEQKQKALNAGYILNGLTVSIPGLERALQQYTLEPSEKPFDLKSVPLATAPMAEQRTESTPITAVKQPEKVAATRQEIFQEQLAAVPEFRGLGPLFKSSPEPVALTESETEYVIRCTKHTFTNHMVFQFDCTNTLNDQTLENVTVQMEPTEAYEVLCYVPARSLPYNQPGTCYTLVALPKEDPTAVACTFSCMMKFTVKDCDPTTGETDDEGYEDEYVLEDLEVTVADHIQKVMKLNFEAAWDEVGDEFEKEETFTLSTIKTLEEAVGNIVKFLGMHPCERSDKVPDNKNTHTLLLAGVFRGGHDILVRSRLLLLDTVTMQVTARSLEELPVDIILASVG

Coatomer subunit beta, P53618: the “listed as a hit” value with Coatomer subunit gamma-1 is “yes”.

Take “T-complex protein 1 subunit gamma, P49368”: the “listed as a hit” value in test [1] is “yes”. Regarding “Putative annexin A2-like protein, A6NMY6”, the “listed as a hit” value with Protein S100-A10 was “yes”. Turning to Phosphoglycerate kinase 1, P00558, the “listed as a hit” value in test [2] is “yes”. With “26S proteasome regulatory subunit 7, P35998”, the “listed as a hit” value in test [3] was “yes”.
